gsp antagonist = gsp mutant antagonism; gsp-mutant cells, cAMP HTRF, 30 min; Potency, µM (top dose mostly 76.9 µM), for inactives: at the highest dose activity change, negative = inhibition, most hits filed as inhibitors; 340,000 compounds, 0.4% hits; calls by dose curve; cell line not stated here;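 also: intracellular cAMP measured with PDE inhibitor Ro 20-1724 present during compound exposure; potency is read from the fitted curve at half-maximal effect; % is scaled to controls: 0 for no effect and ±100 for the full control effect; nearly all actives have a fitted effect of over 65% in size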
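Cells in G418 medium, seeded 16-24 h, 37C; buffer exchange to DPBS + 1 mM CaCl2, 0.5 mM MgCl2, 0.05% BSA; cpds in DMSO + […] (300 uM stock), 30 min 37C; HTRF cAMP detection.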
TSHR antag = human thyrotropin receptor antagonism | P16473 | TSHR-expressing cells, TSH-stimulated cAMP HTRF, 2 h; active compounds read low | activity change, negative = inhibition, % at 11.5 µM | 330,000 compounds, 0.2% hits | AID 504810;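 active = activity change below a set negative limit, meaning inhibition stronger than a set level, cut at about -70% in these data; inconclusive = activity change between two set negative limits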; also: % is scaled to controls: 0 for no effect and ±100 for the full control effect
Target sequence (P16473 whole entry, looked up): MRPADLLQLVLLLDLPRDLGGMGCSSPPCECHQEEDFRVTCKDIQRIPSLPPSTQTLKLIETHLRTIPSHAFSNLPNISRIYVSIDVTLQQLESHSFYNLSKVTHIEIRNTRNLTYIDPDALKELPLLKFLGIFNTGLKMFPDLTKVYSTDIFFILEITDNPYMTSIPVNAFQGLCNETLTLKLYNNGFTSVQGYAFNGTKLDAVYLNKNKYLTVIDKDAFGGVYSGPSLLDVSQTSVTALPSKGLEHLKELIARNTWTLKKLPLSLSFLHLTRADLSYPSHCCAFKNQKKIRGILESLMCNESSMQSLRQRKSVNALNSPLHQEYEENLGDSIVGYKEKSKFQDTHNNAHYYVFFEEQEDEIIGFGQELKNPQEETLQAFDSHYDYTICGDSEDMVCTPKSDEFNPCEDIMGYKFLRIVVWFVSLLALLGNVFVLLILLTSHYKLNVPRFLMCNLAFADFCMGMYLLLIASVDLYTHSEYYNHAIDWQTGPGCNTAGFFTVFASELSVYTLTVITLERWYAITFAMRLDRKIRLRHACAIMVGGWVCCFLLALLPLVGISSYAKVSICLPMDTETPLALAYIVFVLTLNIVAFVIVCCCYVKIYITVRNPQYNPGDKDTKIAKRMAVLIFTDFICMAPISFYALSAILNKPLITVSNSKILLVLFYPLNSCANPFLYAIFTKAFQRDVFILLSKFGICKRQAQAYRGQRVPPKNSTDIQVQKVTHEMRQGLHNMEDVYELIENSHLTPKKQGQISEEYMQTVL
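TSHR-expressing cells were treated with compounds, then stimulated with TSH at EC80 (4nM final) for 2 hours at 37 deg C. Cellular cAMP was measured by HTRF competition between lysate cAMP and cAMP-d2 for a cryptate-labelled anti-cAMP antibody.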
RXFP1 antagonist = blocks the human relaxin receptor RXFP1; Q9HBX9; HEK293-RXFP1, relaxin-stimulated cAMP HTRF, 30 min; active compounds read low; activity change, negative = inhibition, % at 57.5 µM; 350,000 compounds, 0.59% hits;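 active = activity change of -60% or lower, but not beyond a set lower limit; inconclusive = change between -60% and -40%, or beyond the set limit; inactive = change above -40%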; also: % is scaled to controls: 0 for no effect and ±100 for the full control effect
gsp ag = gsp mutant agonism. Potency, µM (highest dose often 76.9 µM), without a hit: at the top dose activation (cAMP increase), usual class: activators. 340,000 compounds, 0.13% hits. gsp mutant cells, cAMP HTRF, 30 min; active = well fitted activation curve with a large enough effect; inconclusive = small, poorly fitted or top-dose-only effect, or another doubt; inactive = no such curve, though single readings can be large or run the other way; cell line not stated here;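 also: phosphodiesterase inhibitor Ro 20-1724 added with compounds to block cAMP breakdown; potency is read from the fitted curve at half-maximal effect; nearly all actives have a fitted effect of over 60% in size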
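Cells in DMEM/10% FBS with G418 were pretreated with compounds in DMSO plus […] (300 uM stock) for 30 min at 37C. cAMP was measured by HTRF (cAMP-d2 plus anti-cAMP antibody-K) after 30 min at room temperature.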
RXFP1 ag = RXFP1 (human) receptor agonism. Q9HBX9. HEK293T-RXFP1 cAMP TR-FRET, 30 min; response scale: percent of porcine relaxin response, buffer zero. Potency, µM (titrated, usually from 57.5 µM), inactives show at the top dose activation, actives largely listed as activators. 370,000 compounds, 0.3% hits; active = well fitted activation curve with a large enough effect; inconclusive = small, poorly fitted or top-dose-only effect; also: potency is read from the fitted curve at half-maximal effect; % is scaled to controls: 0 for no effect and ±100 for the full control effect; nearly all actives have a fitted effect of over 60% in size
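cAMP rise read by TR-FRET after 30 min, 37C compound exposure (up to 58 uM) in RXFP1-transfected HEK293 cells with Ro 20174 present. EC50 from Hill-equation fits, with 29 nM porcine relaxin as 100% and buffer as basal.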
* marks the source's active call; other numbers are inactive results; ? = inconclusive; / = no result given; ! = not confirmed by another sample; [ ] = another dose, or the depositor's remark. Only some compounds are listed: those with a hit (about 1% of all), similar ones and a draw of the others.

SMILES	gsp antagonist	TSHR antag	RXFP1 antagonist	gsp ag	RXFP1 ag
CCOC(=O)c1c(C)[nH]c(-c2csc(N)n2)c1C	/	17	-7	3%[15.4 µM]	3%
C[n+]1c2n(c3ccccc31)N=C(c1cc(C(C)(C)C)c(O)c(C(C)(C)C)c1)CS2	-3%	-21	-85*	19%	0%
COc1ccc(NC(=O)c2ccc(-c3ccc([N+](=O)[O-])cc3)o2)cc1	0%	-1	-29	17%	0%
Cc1nn(CC(=O)NCc2cccc(Br)c2)c(=O)c2c1sc1ccccc12	/	/	-11	/	18%
CN(C)CCCN(C(=O)c1ccc2c(c1)CCCC2)c1nc2c(F)cccc2s1	5%	-3	-74*	18%[15.4 µM]	2%
N#Cc1cccc(NC(=O)Cn2nc(Cc3ccncc3)c3ccccc3c2=O)c1	/	/	18	/	0%
COCCn1c(=S)[nH]c2cc(C(=O)N3CCN(c4ccccc4OC)CC3)ccc2c1=O	-3%	-1	-112*	5%	0%
CC[n+]1c(/C=C/c2ccc(N(C)C)cc2)ccc2ccccc21	?	-49	-91*	20%	3%
O=c1oc2ccccc2c(Nc2ccc(F)cc2)c1[N+](=O)[O-]	?	2	0	-26%	1%
Cc1cccc(N2CC(C(=O)Nc3nnc(SCCN4CCOCC4)s3)CC2=O)c1 (stereo not drawn)	-11%	4	-15	4%[15.4 µM]	-2%
c1ccc2[nH]c(CSc3ncnc4c3oc3ccccc34)nc2c1	34%	51	-14	31%	25µM*
COc1ccc(C(=O)N=C2SC3CS(=O)(=O)CC3N2c2ccc(N(C)C)cc2)cc1OC (stereo not drawn)	0%	-2	-76*	?	29%
COC(=O)c1cc(Cl)ccc1NS(=O)(=O)C(F)(F)F	/	/	12	/	/
Cc1cccc(-n2c(-c3ccc(Br)o3)n[nH]c2=S)c1	-12%	/	-33	-35%	/
COc1ccc(C(=O)Nc2ccc(OCc3ccccc3)cc2)cc1[N+](=O)[O-]	-11%	-11	-1	-18%	3%
CC1=C(C)/C(=N\OS(=O)(=O)c2ccc(C)cc2)C=CC1=O	1%	16	?	2%	0%
COc1ccc(Cn2nnnc2C(c2ccccn2)N2CCN(c3cc(Cl)ccc3C)CC2)cc1 (stereo not drawn)	-6%	-93*	-25	-44%	-1%
Clc1ccc(-c2noc(CSc3nnc(-c4ccncc4)n3-c3ccccc3)n2)cc1	32µM*	-17	-11	-35%	0%
COc1ccc(NC(=O)c2nnn(CC(=O)Nc3ccccc3OC)c2N)c(OC)c1	9%	5	-102*	-10%	6%
CCNc1ncnc2c1nnn2C	/	/	5	/	9%
CCN1CCN(C(c2ccccc2Cl)c2c(O)cc(C)n(CCOC)c2=O)CC1 (stereo not drawn)	/	/	1	/	1%
N=C1N=C(N)c2cc3ccccc3cc21	/	/	-80*	/	/
Oc1ccc(-c2csc(Nc3ccccn3)n2)cc1O	-5%	-24	-63*	-5%	-2%
CC12CCC(C(=O)N(CSC(=S)N/N=C\c3ccccc3Cl)C1=O)C2(C)C (stereo not drawn)	-13%	-4	-65*	0%[15.4 µM]	0%
COc1ccc(OC)c(-c2noc(CSc3nnc(Cc4ccccc4)n3-c3cccc(C)c3)n2)c1	/	/	-26	/	1%
SMILES	gsp antagonist	TSHR antag	RXFP1 antagonist	gsp ag	RXFP1 ag
CCOc1ccc(Nc2nc(N)c(C(=O)c3ccccc3Cl)s2)cc1	/	/	-22	/	25µM*
COc1ccc(NC(=O)c2cccc(OC(F)F)c2)cc1Cl	-15%	-2	3	-106%	-1%
CC(=O)Nc1ccc(NC(=O)c2ncoc2-c2ccco2)cc1	/	/	/	/	-1%
CCCCCC(O)(c1ccc(OC)cc1)C(CN1CCOCC1)c1ccccc1 (stereo not drawn)	-20%	-5	-61*	-7%	4%
Cc1ccc(NC(=O)c2ccc3c(SCC(=O)O)c4c(nc3c2)CCCC4)c(Br)c1	-22%	8	19	13µM*	11%
NC1=Nc2cccc3cccc1c23	-30%	-9	2	-8%[15.4 µM]	1%
CC(=O)Nc1cccc(NC(=O)CSc2nc3c(c(=O)n(C)c(=O)n3C)n2C)c1	17%	11	26	51%[15.4 µM]	28µM*
O=C(Nc1ccc(Br)cc1F)c1ccc2c(c1)N(Cc1ccccc1)C(=O)CS2=O (stereo not drawn)	?	-3	-72*	-14%	-1%
Cc1onc(-c2ccc(Cl)cc2Cl)c1-c1csc(N/N=C/c2ccccc2Cl)n1	-6%	-7	-69*	5%	0%
Cc1ccccc1S(=O)(=O)Cc1ccc(C(=O)NC2CCCC2)o1	3%	-2	7	9%	1%
C=Cc1ccc(Cn2nc(-c3ccc(C)c(S(=O)(=O)N(CC)CC)c3)ccc2=O)cc1	/	/	-11	/	1%
CCOC(=O)Cc1csc(NC(=O)COc2ccc(N(C)S(=O)(=O)c3cccs3)cc2)n1	35µM*	?	-14	-43%	3%
CCN1CCN(C(c2ccc(SC)cc2)c2c(O)cc(C)n(CCOC)c2=O)CC1 (stereo not drawn)	/	/	2	/	9%
CN(C)c1ccc(/C=C2\SC(=S)N(Nc3ncc(C(F)(F)F)cc3Cl)C2=O)cc1	5%	-20	8	-29%	-2%
CN(C)S(=O)(=O)c1ccc(Cl)c(NC(=O)CN2CCN(Cc3ccc4c(c3)OCO4)CC2)c1	11µM*	-9	0	10%	3%
O=C(NCc1ccccc1)c1ccc2c(=O)n(CCCN3CCCC3=O)c(=S)[nH]c2c1	-13%	-3	-74*	27%	2%
CCOC(=O)CNC(=O)CSc1cn(CC(=O)N2CCCCCC2)c2ccccc12	/	/	-14	/	1%
Cc1ccccc1OCC(=O)NNC(=O)Nc1ccc(Cl)cc1	18%	3	6	1%	0%
O=C(C1=C[C@@H](c2ccc(C(F)(F)F)cc2)C[C@@H](OCCCCO)O1)N1CCCCCCC1	11µM*	/	/	/	/
C=CC[N+]1([C@H]2C[C@H]3[C@@H]4CC[C@H]5C[C@H](OC(C)=O)[C@@H](N6CCCCC6)C[C@]5(C)[C@H]4CC[C@]3(C)[C@H]2OC(=O)CC)CCCCC1	/	/	-4	/	/
CN(C)c1ccc(CN2CCc3nc(N4CCN(c5ccccn5)CC4)ncc3C2)cc1	/	/	-63*	/	5%
Cc1nc2ccccc2n1CC(O)COc1ccc(C(=O)O)cc1 (stereo not drawn)	/	/	1	/	-1%
Cc1cc(Cl)c(S(=O)(=O)NC2CCCC2)cc1OCC(=O)NC1CCCCC1	28µM*	-26	-9	-26%	1%
CC(=O)c1cccc(OCC(O)CNCCc2ccc(Cl)cc2)c1 (stereo not drawn)	13%	8	1	?	0%
Cc1ccc(CNC(=O)CCS(=O)(=O)c2ccc(Br)cc2)cc1	1%	9	-8	-38%	1%
